Screens (PubChem BioAssay)
In the library only some 22% were active in any assay of this set; here they are far more common.
F-actin modifier – modifiers of F-actin cytoskeleton organization, primary screen, imaging, HUVEC, phalloidin staining, high-content imaging; HUVEC TNFa F-actin phalloidin imaging; inhibition, % at 2 µM; 91,000 compounds, 0.18% hits; AID 836, 2007;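 active = inhibition above the batch mean plus 3 SD and confirmed as a hit by visual image inspection, cut at about 30% in these data, passing the limit was not always enough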
CYP2C9 act – human CYP2C9 activators, primary screen, biochemical, luminescence | recombinant CYP2C9, luciferin-H conversion; stronger effect = higher value; factor 1 = untreated enzyme, 0 = blocked | activation factor at 5 µM | Cytochrome P450 2C9 (Homo sapiens), P11712 | 96,000 compounds, 1.4% hits;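 active = activation factor of 2 or more for CYP2C9 at a 5 µM dose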;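 note: 0 = sulfaphenazole-blocked wells and 1 = vehicle-only wells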
CYP2C9 inh – blockers of cytochrome P450 2C9 activity – biochemical, luminescence, ADME assay, primary screen. 96,000 compounds, 20% hits. CYP2C9 Supersomes, luciferin-H conversion. P11712. inhibition, % at 5 µM;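 active = blocking of liver enzyme CYP2C9 beyond about 50% at 5 µM, limit read from the data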
E-sel TNF inh – E-selectin induction blockers in HUVEC – imaging, immunofluorescence, high content, primary screen; HUVEC TNFa-induced E-selectin immunofluorescence; inhibition, % at 2 µM; 120,000 compounds, 0.71% hits; AID 1246, 2008;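 active = inhibition above the batch mean plus 3 SD, and confirmed as a hit on visual image review, cut at about 43% in these data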;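 note: 0% = TNF-stimulated DMSO wells and 100% = unstimulated control wells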
CYP2C19 inh – blockers of cytochrome P450 2C19 activity – biochemical, luminescence, ADME assay, primary screen. 96,000 compounds, 21% hits. CYP2C19 Supersomes, luciferin-H EGE luminescence, 30 min. inhibition, % at 5 µM;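 active = CYP2C19 inhibition above a set limit at 5 µM in the primary screen, cut at about 50% in these data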;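 note: plate controls were negative control wells for no effect and 2.5 mM tranylcypromine positive control for full effect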
Target sequence (P33261 whole entry, looked up): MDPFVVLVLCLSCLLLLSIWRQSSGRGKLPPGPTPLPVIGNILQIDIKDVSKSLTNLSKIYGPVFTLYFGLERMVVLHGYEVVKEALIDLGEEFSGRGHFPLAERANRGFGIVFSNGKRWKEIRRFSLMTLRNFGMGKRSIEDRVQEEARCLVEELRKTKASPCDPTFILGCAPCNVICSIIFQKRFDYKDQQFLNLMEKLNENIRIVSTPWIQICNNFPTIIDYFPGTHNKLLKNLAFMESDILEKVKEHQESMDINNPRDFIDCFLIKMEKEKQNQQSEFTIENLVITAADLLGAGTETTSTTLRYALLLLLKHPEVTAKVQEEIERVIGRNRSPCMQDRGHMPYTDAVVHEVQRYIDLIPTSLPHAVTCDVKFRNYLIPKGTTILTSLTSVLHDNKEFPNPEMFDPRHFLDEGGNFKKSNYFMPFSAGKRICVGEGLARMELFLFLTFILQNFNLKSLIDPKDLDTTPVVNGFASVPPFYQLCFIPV
CYP2C19 act – human CYP2C19 activators, primary screen, biochemical, luminescence. Cytochrome P450 2C19 (Homo sapiens), P33261. recombinant CYP2C19, luciferin-H EGE luminescence; stronger effect = higher value; 0 = fully inhibited enzyme, 1 = untreated enzyme. activation factor at 5 µM. 96,000 tested, under 10 active. AID 1025, 2008;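 active = activation factor of at least 2 at 5 µM in the primary screen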;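 note: 0 = wells with 2.5 mM tranylcypromine and 1 = vehicle-only wells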
* = called active by the depositor; . = not tested or not shown.

SMILES	F-actin modifier	CYP2C9 act	CYP2C9 inh	E-sel TNF inh	CYP2C19 inh	CYP2C19 act
CCCOc1cccc(C(=O)Nc2cc(NC(=O)c3ccco3)ccc2OC)c1	-5.4	0.6	41.8	-9.2	71.0*	0.3
CCOC(=O)N1CCN(C(=O)c2ccc3nc(N4CCCCC4)sc3c2)CC1	8.2	0.8	15.0	.	21.5	0.8
CC1=CC(c2ccccc2)n2nc(N3C(=O)C4CC=CCC4C3=O)nc2N1 (stereo not drawn)	-5.0	0.9	10.4	.	1.0	1
COC(=O)c1cc(OC)c(OC)cc1NC(=O)c1c(-c2ccccc2Cl)noc1C	-1.2	0.4	56.4*	11.5	41.5	0.6
Cc1ccc(C)c(NC(=O)CSc2nnc(-c3ccccc3)o2)c1	5.5	0.8	24.5	.	55.8*	0.4
COc1cccc(C(=O)Nc2ccccc2N2CCCC2)c1	-12.3	0.7	26.3	0.8	68.7*	0.3
CCOc1ccc(Nc2nc(Cc3nnc(SCC(=O)NCc4ccco4)n3CC)cs2)cc1	.	0.4	55.0*	11.8	34.7	0.7
COc1ccc(S(=O)(=O)CCc2nc3ccccc3s2)cc1	-34.8	0.9	9.0	12.8	75.5*	0.2
Cn1c(SCc2nc3ccccc3c(=O)[nH]2)nc2ccccc21	.	.	.	-6.2	.	.
N#Cc1nc(-c2ccco2)oc1NCc1cccnc1	6.8	0.9	14.7	.	37.3	0.6
N#C/C(C(=O)N1CCCC1)=C1/N=C(N)c2ccccc21	.	.	.	1.3	.	.
COc1ccc(-c2nnc(SCC(=O)c3[nH]c(C)c(C(C)=O)c3C)o2)cc1	0.5	0.6	36.1	-6.9	63.3*	0.4
CCCCN(Cc1cc2ccccc2[nH]c1=O)S(C)(=O)=O	.	.	.	7.1	.	.
O=C(Cn1ccc2ccccc2c1=O)NCCC(=O)N1CCN(C(=O)c2ccco2)CC1	-16.8	.	.	-2.5	.	.
COc1ccc(NC(=O)CCCCCN2C(=O)CCC2=O)cc1Cl	-0.3	0.9	10.1	9.6	18.8	0.8
CCc1ccc(S(=O)(=O)NCc2csc(-c3ccccc3)n2)s1	-25.8	0.2	76.2*	-11.2	40.6	0.6
Cc1ccc(C(=O)/C=C/Nc2ccc3c(c2)OCO3)cc1	-39.4	0.9	7.4	49.2	15.7	0.8
COc1ccc(OCCCC(=O)NC(C)c2ccccc2)cc1 (stereo not drawn)	-5.6	1.4	-36.0	-20.5	56.9*	0.4
Cc1sc2ncnc(N(C)Cc3ccco3)c2c1C	6.2	0.2	78.4*	27.8	95.8*	0
CSC1=C(C#N)C(c2ccccc2Cl)C2=C(CCCC2=O)N1 (stereo not drawn)	.	0.7	30.1	.	5.3	0.9
O=C1CC2(CCCCC2)Oc2ccc(O)cc21	46.4	0.8	16.3	17.1	60.0*	0.4
NS(=O)(=O)c1ccc(NC(=O)COC(=O)CCNC(=O)NC23CC4CC(CC(C4)C2)C3)cc1	13.8	0.4	64.8*	.	29.6	0.7
Cc1cc(N2CCOCC2)nc(-c2ccc([N+](=O)[O-])cc2)n1	-34.3	0.9	12.0	-2.3	21.5	0.8
COc1ccc(S(=O)(=O)Cc2ccc(C(=O)NCc3cccnc3)o2)cc1	4.3	0.4	57.9*	.	90.0*	0.1
COc1ccc(C2=CC(c3c(C)nn(-c4ccccc4)c3Cl)n3nnnc3N2)cc1OC (stereo not drawn)	25.2	0.1	93.3*	1.2	91.1*	0.1
SMILES	F-actin modifier	CYP2C9 act	CYP2C9 inh	E-sel TNF inh	CYP2C19 inh	CYP2C19 act
Cc1cc(=O)oc(C)c1C(=O)OCC(=O)c1ccccc1	2.3	0.9	12.5	2.2	39.2	0.6
CCCOc1ccccc1C1CC(=O)Nc2cc3c(cc21)OCCO3 (stereo not drawn)	-21.9	.	.	-20.4	.	.
Cc1noc(C)c1CSCC(=O)OCC(=O)NC1CCCCC1	2.4	0.9	12.1	.	20.0	0.8
CC1(C)CC(=O)C2=C(C1)N(Cc1ccco1)C(=O)NC2(C(F)(F)F)C(F)(F)F	9.0	0.9	7.2	18.1	4.4	1
COC(=O)CCN(C(=O)c1cccc(OC(C)=O)c1)c1ccccn1	8.7	0.9	7.3	-9.7	2.7	1
COc1ccc(NC(=O)C(F)(F)F)cc1OC	-5.0	1	2.3	-19.4	1.0	1
CC(=O)NCCn1c(SCc2ccccc2F)nc2ccccc2c1=O	-15.7	0	97.4*	-22.7	98.4*	0
O=C(CN1CCC(O)(c2ccc3c(c2)OCO3)CC1)OC1CCCCC1	4.0	0.6	36.4	-21.7	53.7*	0.5
CN(/N=C\c1ccc(O)c(O)c1)c1nc(-c2ccccc2)cc(-c2ccccc2)n1	.	.	.	-8.7	.	.
CCOc1ccc(OCC)c(NC(=O)C2CCCN(S(=O)(=O)c3c(C)n[nH]c3C)C2)c1 (stereo not drawn)	7.1	0.4	63.5*	-8.1	45.4	0.5
CCC(O)CNC(=O)NC(=C(Cl)Cl)c1ccc(C)c(F)c1 (stereo not drawn)	.	.	.	-7.0	.	.
COc1ccccc1CNS(=O)(=O)c1cccc(S(=O)(=O)N2CCOCC2)c1	-2.5	1.2	-19.3	5.1	15.5	0.8
CCN(c1ccccc1)S(=O)(=O)c1ccc(C(=O)Nc2nnc(COC)o2)cc1	.	0.3	70.5*	.	-7.6	1.1
O=C(Cc1csc(Nc2nc(=S)[nH]c3ccccc23)n1)NCc1cccc(Cl)c1	30.1	0.2	82.8*	4.9	31.3	0.7
Cc1ccc(OCC(=O)N2CCN(c3ccc([N+](=O)[O-])c(N4CCOCC4)c3)CC2)cc1	30.4	0.4	57.1*	-39.0	34.2	0.7
COc1cc(C2CC(=O)c3cnc(N4CCN(Cc5ccccc5)CC4)nc3C2)cc(OC)c1OC (stereo not drawn)	-4.7	0	96.7*	0.9	83.7*	0.2
NC(=O)Cn1nc(C(F)(F)F)c2c1CCCC2	.	.	.	-5.8	.	.
Cn1nnc2cc(C(=O)NCc3ccc4c(c3)OCO4)ccc21	10.5	0.8	25.0	32.1	52.1*	0.5
COCCNC(=O)NC12CC3CC(CC(C3)C1)C2	.	.	.	47.0	.	.
Cc1ccc(-c2noc(CN(C(=O)c3cccs3)C(C)C)n2)cc1	-16.6	0.3	74.5*	6.0	44.8	0.6
Cc1nn(-c2ccc(F)cc2)c(C)c1NS(=O)(=O)c1ccc(Cl)cc1	-13.7	0.1	90.7*	-0.3	100.0*	0
CS(=O)(=O)N(CC(=O)N1CCC(C(N)=O)CC1)c1ccc(Cl)c(C(F)(F)F)c1	-8.6	1	-4.5	.	-5.3	1.1
